{"source": "the supplement of paper PMC4022240", "test_in_all_cases": "peptide microarray binding signal (635 nm), min-max normalized on array (fraction of array maximum); higher = stronger binding", "key": {"[1]": {"target": "T1, HaloTag-ATRX ADD domain (163-292)", "T1 chain": "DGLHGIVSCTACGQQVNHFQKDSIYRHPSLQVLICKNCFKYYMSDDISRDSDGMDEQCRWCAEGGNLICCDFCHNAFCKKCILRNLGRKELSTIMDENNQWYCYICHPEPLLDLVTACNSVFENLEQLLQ", "protocol": "(§1)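 Histone 13-mer peptides were synthesized as cellulose conjugates with a C-terminal 20-atom PEG linker and printed in triplicate on nitrocellulose. The sequence given is the unmodified backbone; PTMs (Kme1/2/3, Kac, Sph/Tph, Rme/Rme2a/Rme2s, Rcit) are listed in the label and the 'peptide modifications' condition. Slides were probed at 4 °C for 1 h with biotin-labelled (HQ)5-HaloTag reader fusions (ATRX-ADD, ING2-PHD) then streptavidin-Alexa647, or with rabbit histone antibodies then anti-rabbit Alexa647. The mean 635 nm signal of the triplicate spots was scaled 0-1 between the lowest and highest values on each array.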"}, "[2]": {"target": "HaloTag-ING2 PHD (mouse Ing2 200-280)", "protocol": "as §1"}, "[3]": {"target": "anti-H3K4me3 antibody ab8580", "protocol": "as §1"}, "[4]": {"target": "anti-H3K9me3 antibody ab8898", "protocol": "as §1"}, "[5]": {"details": "peptide region: H2A 11-23, peptide modifications: H2AK13ac, binder concentration: 1:2,000 dilution"}, "[6]": {"details": "peptide region: H2A 11-23, peptide modifications: H2AK13ac, binder concentration: 1:10,000 dilution"}, "[7]": {"details": "peptide region: H2B 1-13, binder concentration: 1:2,000 dilution"}, "[8]": {"details": "peptide region: H2B 1-13, binder concentration: 1:10,000 dilution"}, "[9]": {"details": "peptide region: H2B 1-13, peptide modifications: H2BK5ac H2BS6ph H2BK11ac, binder concentration: 1:2,000 dilution"}, "[10]": {"details": "peptide region: H2B 1-13, peptide modifications: H2BK5ac H2BS6ph H2BK11ac, binder concentration: 1:10,000 dilution"}, "[11]": {"details": "peptide region: H2A 1-13, peptide modifications: H2AR3me2s H2AK5ac, binder concentration: 1:2,000 dilution"}, "[12]": {"details": "peptide region: H2A 1-13, peptide modifications: H2AR3me2s H2AK5ac, binder concentration: 1:10,000 dilution"}, "[13]": {"details": "peptide region: H2A 11-23, binder concentration: 1:2,000 dilution"}, "[14]": {"details": "peptide region: H2A 11-23, binder concentration: 1:10,000 dilution"}}, "note": "± gives the standard deviation."}
{"binder": "RAKAKTRSSRAGL", "note": "[H2A 11-23 R A Kac A K T R S S R A G L]", "values": [{"measurement": "peptide microarray binding signal", "setting": "[1]; peptide region: H2A 11-23, peptide modifications: H2AK13ac, binder concentration: 50 nM", "value": "0.00351 ± 0.00033"}, {"measurement": "peptide microarray binding signal", "setting": "[1]; peptide region: H2A 11-23, peptide modifications: H2AK13ac, binder concentration: 500 nM", "value": 0.00457}, {"measurement": "peptide microarray binding signal", "setting": "[2]; peptide region: H2A 11-23, peptide modifications: H2AK13ac, binder concentration: 10 nM", "value": "0.003641 ± 3.4e-05"}, {"measurement": "peptide microarray binding signal", "setting": "[2]; peptide region: H2A 11-23, peptide modifications: H2AK13ac, binder concentration: 100 nM", "value": "0.0034 ± 0.00042"}, {"measurement": "peptide microarray binding signal", "setting": "[3]; [5]", "value": "0.00051 ± 3.1e-05"}, {"measurement": "peptide microarray binding signal", "setting": "[3]; [6]", "value": "0.00103 ± 2.8e-05"}, {"measurement": "peptide microarray binding signal", "setting": "[4]; [5]", "value": "0.000378 ± 1.6e-05"}, {"measurement": "peptide microarray binding signal", "setting": "[4]; [6]", "value": "0.00075 ± 2.9e-05"}]}
{"binder": "PEPAKSAPAPKKG", "note": "[H2B 1-13 P E P A K S A P A P K K G]", "values": [{"measurement": "peptide microarray binding signal", "setting": "[1]; peptide region: H2B 1-13, binder concentration: 50 nM", "value": "0.00715 ± 0.00022"}, {"measurement": "peptide microarray binding signal", "setting": "[1]; peptide region: H2B 1-13, binder concentration: 500 nM", "value": "0.00119 ± 0.0002"}, {"measurement": "peptide microarray binding signal", "setting": "[2]; peptide region: H2B 1-13, binder concentration: 10 nM", "value": "0.00197 ± 0.00013"}, {"measurement": "peptide microarray binding signal", "setting": "[2]; peptide region: H2B 1-13, binder concentration: 100 nM", "value": "0.00149 ± 7.7e-05"}, {"measurement": "peptide microarray binding signal", "setting": "[3]; [7]", "value": "9.44e-05 ± 1e-06"}, {"measurement": "peptide microarray binding signal", "setting": "[3]; [8]", "value": "0.000342 ± 7.5e-06"}, {"measurement": "peptide microarray binding signal", "setting": "[4]; [7]", "value": "0.000257 ± 2.6e-05"}, {"measurement": "peptide microarray binding signal", "setting": "[4]; [8]", "value": "0.000807 ± 2.9e-05"}]}
{"binder": "PEPAKSAPAPKKG", "note": "[H2B 1-13 P E P A Kac Sph A P A P Kac K G]", "values": [{"measurement": "peptide microarray binding signal", "setting": "[1]; peptide region: H2B 1-13, peptide modifications: H2BK5ac H2BS6ph H2BK11ac, binder concentration: 50 nM", "value": "0.0021 ± 2.5e-05"}, {"measurement": "peptide microarray binding signal", "setting": "[1]; peptide region: H2B 1-13, peptide modifications: H2BK5ac H2BS6ph H2BK11ac, binder concentration: 500 nM", "value": "0.00276 ± 5.8e-05"}, {"measurement": "peptide microarray binding signal", "setting": "[2]; peptide region: H2B 1-13, peptide modifications: H2BK5ac H2BS6ph H2BK11ac, binder concentration: 10 nM", "value": "0.00603 ± 0.00058"}, {"measurement": "peptide microarray binding signal", "setting": "[2]; peptide region: H2B 1-13, peptide modifications: H2BK5ac H2BS6ph H2BK11ac, binder concentration: 100 nM", "value": "0.00206 ± 5.4e-05"}, {"measurement": "peptide microarray binding signal", "setting": "[3]; [9]", "value": "0.00364 ± 0.00027"}, {"measurement": "peptide microarray binding signal", "setting": "[3]; [10]", "value": "0.00131 ± 3.4e-05"}, {"measurement": "peptide microarray binding signal", "setting": "[4]; [9]", "value": "0.00131 ± 4.4e-05"}, {"measurement": "peptide microarray binding signal", "setting": "[4]; [10]", "value": "0.00185 ± 8e-05"}]}
{"binder": "SGRGKQGGKARAK", "note": "[H2A 1-13 S G Rme2s G Kac Q G G K A R A K]", "values": [{"measurement": "peptide microarray binding signal", "setting": "[1]; peptide region: H2A 1-13, peptide modifications: H2AR3me2s H2AK5ac, binder concentration: 50 nM", "value": "0.00458 ± 0.00026"}, {"measurement": "peptide microarray binding signal", "setting": "[1]; peptide region: H2A 1-13, peptide modifications: H2AR3me2s H2AK5ac, binder concentration: 500 nM", "value": "0.00562 ± 0.00037"}, {"measurement": "peptide microarray binding signal", "setting": "[2]; peptide region: H2A 1-13, peptide modifications: H2AR3me2s H2AK5ac, binder concentration: 10 nM", "value": "0.00603 ± 0.00016"}, {"measurement": "peptide microarray binding signal", "setting": "[2]; peptide region: H2A 1-13, peptide modifications: H2AR3me2s H2AK5ac, binder concentration: 100 nM", "value": "0.00461 ± 7.6e-05"}, {"measurement": "peptide microarray binding signal", "setting": "[3]; [11]", "value": 0.000736}, {"measurement": "peptide microarray binding signal", "setting": "[3]; [12]", "value": "0.0012 ± 1.2e-05"}, {"measurement": "peptide microarray binding signal", "setting": "[4]; [11]", "value": "0.000589 ± 9.4e-06"}, {"measurement": "peptide microarray binding signal", "setting": "[4]; [12]", "value": "0.00179 ± 6.1e-05"}]}
{"binder": "RAKAKTRSSRAGL", "note": "[H2A 11-23 R A K A K T R S S R A G L]", "values": [{"measurement": "peptide microarray binding signal", "setting": "[1]; peptide region: H2A 11-23, binder concentration: 50 nM", "value": "0.00404 ± 4.2e-05"}, {"measurement": "peptide microarray binding signal", "setting": "[1]; peptide region: H2A 11-23, binder concentration: 500 nM", "value": "0.00457 ± 5.4e-05"}, {"measurement": "peptide microarray binding signal", "setting": "[2]; peptide region: H2A 11-23, binder concentration: 10 nM", "value": "0.003462 ± 3.2e-05"}, {"measurement": "peptide microarray binding signal", "setting": "[2]; peptide region: H2A 11-23, binder concentration: 100 nM", "value": "0.00581 ± 0.00028"}, {"measurement": "peptide microarray binding signal", "setting": "[3]; [13]", "value": "0.00125 ± 0.0004"}, {"measurement": "peptide microarray binding signal", "setting": "[3]; [14]", "value": 0.000571}, {"measurement": "peptide microarray binding signal", "setting": "[4]; [13]", "value": "0.000257 ± 2.7e-06"}, {"measurement": "peptide microarray binding signal", "setting": "[4]; [14]", "value": "0.000692 ± 7.3e-06"}]}
